Bioassay records (PubChem BioAssay)
Most compounds without a hit are left out; they make up all but 3.5% or so of the library.
GDH-TPI counter: GDH-TPI coupling enzyme inhibitors, primary screen, artefact control for M. tuberculosis FBA inhibitor project, biochemical, absorbance, full deck; inhibition, % at 4.8 µM; AID 588335, 2011; GDH-TPI coupled enzyme counterscreen, NADH absorbance; 1.2% of 360,000 active; in the data active = inhibition above about 30%
FBA Mtb inh: Mtb FBA enzyme inhibitors, primary screen, biochemical, fluorescence, strain H37Rv; Fructose-bisphosphate aldolase (Mycobacterium tuberculosis (strain ATCC 25618 / H37Rv)), …; purified M. tuberculosis FBA, fluorescence read-out; inhibition, % at 1 µM; 2.3% of 360,000 active; AID 588726, 2011; in the data active = inhibition above about 27%
Mtb betalactam: beta-lactam sensitization of Mtb H37Rv, H37Rv; inhibition, % at 25 µM; 0.27% of 330,000 active; M. tuberculosis H37Rv growth with meropenem, percent inhibition; call rule not given here;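 note: growth measured after seven days incubation then overnight dye step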
Mtb UGM inh: M. tuberculosis UGM enzyme inhibitors, primary screen, biochemical, fluorescence polarization, single point. purified UGM, fluorescence polarization probe displacement. UDP-galactopyranose mutase (Mycobacterium tuberculosis (strain ATCC 25618 / H37Rv)), …. inhibition, % at 10 µM. 0.06% of 320,000 active. AID 504406, 2011; in the data active = inhibition above about 10%, passing the limit was not always enough; inconclusive = no clear call, values can overlap the other calls
Rv3671c protease: Rv3671c serine protease inhibitors, primary screen, biochemical, fluorescence polarization, M. tuberculosis H37Rv. P9WHR9. inhibition, % at 5.96 µM. 0.048% of 320,000 active. AID 2606, 2010; in the data active = inhibition above about 38%;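 note: extracellular domain of Rv3671c used as enzyme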
Target sequence (P9WHR9 whole entry, looked up, the tested form may be a part): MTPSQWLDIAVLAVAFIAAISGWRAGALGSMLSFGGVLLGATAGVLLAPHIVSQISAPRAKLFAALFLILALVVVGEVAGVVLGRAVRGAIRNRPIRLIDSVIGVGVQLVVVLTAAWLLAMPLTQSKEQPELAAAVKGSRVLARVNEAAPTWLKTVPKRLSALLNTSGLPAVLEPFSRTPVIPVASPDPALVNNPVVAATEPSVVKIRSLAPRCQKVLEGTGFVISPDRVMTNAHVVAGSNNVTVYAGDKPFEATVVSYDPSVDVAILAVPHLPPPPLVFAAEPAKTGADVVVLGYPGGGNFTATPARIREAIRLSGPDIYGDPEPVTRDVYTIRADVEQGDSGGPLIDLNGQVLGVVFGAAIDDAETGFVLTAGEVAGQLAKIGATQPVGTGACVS
Numbers stand for hits; . = inactive; ? = inconclusive; / = no result shown; + = active, no number.

SMILES	GDH-TPI counter	FBA Mtb inh	Mtb betalactam	Mtb UGM inh	Rv3671c protease
CC(=O)Nc1ccc2c(c1)C(=O)c1ccccc1C2=O	.	.	.	.	.
O=C(N/N=C/C=C/c1ccccc1)c1cnccn1	48	.	.	.	.
CCCCc1cc(=O)oc2c3c(cc(OCC(=O)NCCCO)c12)OC(C)(C)CC3	.	+	.	.	.
Cc1noc(/C=C/N(C)C)c1S(=O)(=O)N1CCCC(C(=O)NC2CCCCC2C)C1 (stereo not drawn)	62.5	.	.	.	.
Cc1ccc(/C=C/C(=O)OCC(=O)N(CC(C)C)c2c(N)n(Cc3ccccc3)c(=O)[nH]c2=O)o1	41.7	.	.	.	.
COc1cccc(C=NN2CCCCCC2)c1OC	.	.	/	/	/
CC1=CN2C(=NC(=O)CC2(C)C(=O)N(CC(=O)NC2CCCC2)c2ccccc2C)C=C1 (stereo not drawn)	.	147	.	.	.
OCCCCNc1cccc2ccccc12	.	161.2	.	.	.
NC(=O)c1cc2ccc(O)cc2oc1=NCc1ccccc1	.	+	.	/	.
Nc1nnc(CC(=O)N/N=C\c2ccc(-c3cccc(Cl)c3)o2)s1	33.1	.	.	.	.
CC1=CC=CN2C1=NC(=O)CC2(C)C(=O)N(CC(=O)NC1CCCC1)Cc1ccccc1 (stereo not drawn)	.	152	.	.	.
O=C(NCc1ccco1)c1cccc(-c2ccc3nccn3c2)c1	.	.	/	/	/
O=C(c1ccc(Cl)cc1[N+](=O)[O-])N1CCOCC1	.	.	.	.	.
Cc1cc(C)c(C)c(S(=O)(=O)N[C@@H](C)C(=O)OCC(=O)NC2CCCC(C)C2C)c1C (stereo partly drawn)	.	.	.	.	.
CCOP(=O)(Nc1cccc2oc(=O)c3ccccc3c12)OCC	.	116.3	/	/	/
CC1=CC=CN2C1=NC(=O)CC2(C)C(=O)N(CC(=O)NC1CCCC1)c1cc(C)cc(C)c1 (stereo not drawn)	.	174	.	.	.
CC(C)(C)c1ccc(C(=O)NC(=S)Nc2nc3c(s2)CCCC3)cc1	.	.	.	.	.
CN(Cc1cccc(F)c1)C(=O)C1CC(=O)N(Cc2ccco2)C1 (stereo not drawn)	.	.	/	/	/
NC(=S)N=Nc1c(O)[nH]c2c(Cl)cc(Cl)cc12	37.2	.	/	/	/
CN(C)c1nc(-c2ccccc2)cc(C(F)(F)F)c1C#N	.	.	.	.	.
CCOC(=O)CNC(=O)c1ccc(C)cc1	.	.	.	.	.
Cn1c(=O)c(/C=C/c2ccc(F)cc2)nc2ccccc21	.	.	/	/	/
COc1cc2c(cc1OC)-c1cc(Nc3ccc(N(C)C)cc3)nc(=O)n1CC2	.	.	.	.	.
CC(C)CCNCC(=O)NC(c1ccccc1)c1ccccc1	.	.	.	.	.
CC(=O)Oc1ccc(/C=C(\NC(=O)c2cccc(Br)c2)C(=O)Nc2ccc(C(=O)O)cc2)cc1	32.4	.	.	.	.
SMILES	GDH-TPI counter	FBA Mtb inh	Mtb betalactam	Mtb UGM inh	Rv3671c protease
Cn1c(=O)c2[nH]c(-c3ccc(S(=O)(=O)O)cc3)nc2n(C)c1=O	42.0	/	.	.	.
CC1O[C@@H](O[C@H](C)CC[C@@H](C)O)C(O)C[C@H]1O (stereo partly drawn)	.	.	.	.	.
CCc1cc(=O)oc2c3c(cc(OCC(=O)NCCCn4ccnc4)c12)OC(C)(C)CC3	.	164.1	.	.	.
CCOC(=O)c1[nH]cnc1C(=O)Nc1cccc(OC)c1	.	.	.	.	.
Cc1cc(NC(=O)CCOc2ccc(F)cc2)no1	.	.	/	/	/
COc1ccc(/C=N/Nc2cc(C)nc3ccc(OC)cc23)c(OC)c1	.	144.3	.	.	.
Nc1nnc(CC(=O)N/N=C/c2ccc(-c3ccc(Cl)cc3Cl)o2)s1	38.0	.	.	.	.
COc1ccccc1OCCn1cc(/C=N/NC(=O)c2ccncc2)c2ccccc21	54	.	.	.	.
CCC(C(=O)NCCc1c[nH]c2ccc(C)cc12)c1ccccc1 (stereo not drawn)	.	.	.	.	.
CCCCc1nc2cc(C(=O)NC3CCOC(C)(C)C3)ccc2o1 (stereo not drawn)	.	.	.	.	.
O=C(NC1CC1)c1cccc(-c2cncc3nccn23)c1	.	185	/	/	/
